# PubChem BioAssay AID445 (National Center for Advancing Translational Sciences (NCATS), 2006)
# The whole screen tested about 110,000 compounds, of which about 40 (0.04%) were called active. About 22% were inconclusive and are not listed. The entries come from a sample that favours actives as a whole. A number with no mark means an inactive call. The call rests on the fitted dose curve; in most records, active means well fitted curve in the direction sought with a large enough effect in the signal ratio (not every such curve was filed as active); inconclusive means small, poorly fitted or top-dose-only effect, or a change in a side signal; inactive means flat fitted curve, though single readings scatter; the % refers to the signal ratio.
# Assay: IkB Signaling;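 on IkBa stabilization activation: 0% = basal untreated cells and 100% = reference inhibitor full response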
# Conditions: ABC-DLBCL IkBa-CBG/CBR dual luciferase ratio, 4 h; series mostly up to 57.1 µM; IkBa stabilization activation: at the top concentration
# Source text: NIH Molecular Libraries Screening Centers Network [MLSCN]
# NIH Chemical Genomics Center [NCGC]
# Nuclear factor kappa-B (NF-kappa-B) plays an important role in normal B cell development and survival. Diffuse large B cell lymphoma (DLBCL) is the most commonly observed type of non-Hodgkin's lymphoma. Gene expression analysis has identified an activated B cell-like subtype of DLBCL (ABC-DLBCL) which expresses known NF-kappa-B target genes. […] However, targets upstream of IKK have been largely unexplored and so nodes upstream of IKK in the NF-kappa-B pathway remain untested due to the lack of chemical probes.
# A cell-sensor assay for I-kappa-B-alpha stabilization was developed with NIH investigator Dr. R. Eric Davis in Dr. Louis M. Staudt's laboratory. The assay uses green (CBG68) and red (CBR) emitting beetle luciferases [Chroma-Glo(TM) developed by Promega Corp.] where the green luciferase is fused to I-kappa-B-alpha and the red luciferase is present in its native state. Both luciferase genes are stably present in the OCI-Ly3 human ABC DLBCL cell line, but their expression is under the control of tetracycline-inducible promoters. Following the addition of doxycycline to induce expression of the luciferases, the green luminescence in control cultures rises only slowly because the CBG fusion partner I-kappa-B-alpha is targeted by IKK activity for rapid degradation. In contrast, green luminescence rises rapidly in the presence of proteasome inhibitors or IKK inhibitors. The rise in red luminescence of CBR is not affected by proteasome or IKK inhibitors, and serves as normalization for cell number and nonspecific effects. Compounds were screened as a concentration-titration series that ranged from 57 uM to 0.7 nM.
# NCGC Assay Protocol Summary:
# Cells were seeded in 1536-well plates at 5000 cells/3ul in IMDM medium containing 0.5% FBS, w/o phenol red, L-glutamine, 25 mM HEPES, 3 mg/ml sodium bicarbonate. After centrifugation for 1 min. at 1000 rpm, 23 nl of compounds or DMSO were delivered to each well using a pin tool. Then 1ul 80ng/ml doxycycline was dispensed into white solid 1536-well plates and the plates were incubated at 37C/5% C02 in a cell incubator for 4 hrs. Then 4 ul Chroma-Glo luminescent substrate mix (Promega) was added to each well. The plate was incubated at R.T. for 10-15 min. The plates were measured on a ViewLux plate reader for green luminescence (540/20 nm filter) and red luminescence (618/8 nm filter). The green and red luminescent signals were corrected for red and green luminescence filter overlap using previously determined filter calibration constants (determined using the procedure outlined in the Promega Technical Manual). The %Activity was determined from the ratio of corrected green/red luminescent values. Green luminescent and ratio %Activity was determined by normalizing to the difference in signal between basal cells (0% Activity) and cells incubated with 10 uM of the proteasome inhibitor MG-132 (100% Activity). Red luminescent %Activity was normalized to the difference between red luminesence in basal cells (0%Activity) and zero luminescence (-100% Activity).
# Concentration-response curves were fitted to the signals arising from the green luminescence (I-kappa-B-alpha-luciferase fusion; IkB-luc) and the red luminescence (unfused luciferase; luc) as well as the calculated ratio. The concentration-effect curves were then classified based on curve quality (r2), response magnitude and degree of measured activity. Compounds were then categorized based on their concentration-response curves for all three datasets (Ikb-luc, luc and ratio).
# Keywords: IKK, I-kappa-B, IkB, IkBa, cytotoxicity, luminescence, MLSMR, MLSCN, NIH Roadmap, qHTS, NCGC
# Potency means the concentration at half of the fitted maximal effect.
SMILES,IkBa stabilization activation [%],Potency
CC(=O)c1ccc(Oc2cc(C)nc(-n3nc(C)cc3C)n2)cc1,–,6.31 µM (active)
Cc1ccccc1CNC(=O)CCCn1nc(C)c2sc3ccccc3c2c1=O,-0.00104,–
Cc1ccc(NC(=O)c2oc3ccccc3c2NC(=O)Cc2cccs2)cc1,0.174,–
CCCCN(CC)CCCNC(=O)c1nn(C)c2c1CSc1ccccc1-2,2.35,–
O=C1CC(c2nnc(Cc3ccc(Cl)cc3)o2)CN1c1ccccc1 (stereo not drawn),2.11,–
COc1ccc(CCNC(=O)Cn2c(=O)cc(C(F)(F)F)c3c(C)nn(C)c32)c(OC)c1,0.371,–
CC(NC(=O)CCc1cn(Cc2ccccc2Cl)c2ccccc12)c1ccccc1 (stereo not drawn),2.65,–
CCOc1ccc(CCNC(=O)c2c(C)oc3ncn(C)c(=O)c23)cc1,-0.592,–
CSc1cccc(NC(=O)CN2C(=O)CCc3cc(S(=O)(=O)N4CCCCC4)ccc32)c1,3.58,–
CCS(=O)(=O)N1CCC(n2c(C)nc3cccnc32)CC1,0.706,–
COc1cc(C)ccc1OCCSc1nc2ccc(NC(=O)c3ccc(C)cc3)cc2s1,0.344,–
Cc1cccc(-n2c(SCC(N)=O)nc3c(oc4ccccc43)c2=O)c1,-0.917,–
Cc1cccc(Nc2cc(C)nc(-n3nc(C)cc3C)n2)c1,-1.06,–
Cc1cccc(Cc2c(C)nc3nc(SCc4ccccc4Cl)nn3c2C)c1,2.23,–
CCC1=Nc2cc(C(=O)NCCCOC(C)C)ccc2Sc2ccc(C)cc21,-2.32,–
Cn1c(=O)oc2cc(S(=O)(=O)CCC(=O)NCCc3ccc(Cl)cc3)ccc21,-1.07,–
COc1ccc(CNc2nc(-c3ccccc3)nn2C(=O)c2ccccc2OC)cc1,0.945,–
O=C1Cc2cc(S(=O)(=O)Nc3ccc(OC(F)(F)F)cc3)cc3c2N1CCC3,6.23,–
CCOC(=O)c1sc(NC(=O)/C=C/c2ccc(C(C)C)cc2)c(C(=O)OCC)c1C,-4.34,–
CC(=O)N1CCCc2cc(S(=O)(=O)Nc3ccc(Cl)cc3F)ccc21,0.612,–
Cc1nc2nc(SCC(=O)N(Cc3ccccc3)C(C)C)nn2c(C)c1Cc1ccccc1Cl,3.24,–
Cc1c(-c2nc(-c3ccc4c(c3)OCO4)no2)nnn1-c1ccc(Br)cc1F,-3.96,–
O=C(NCCc1ccccc1)c1ccc2c(c1)N(Cc1ccccc1)C(=O)c1ccccc1S2(=O)=O,-2.13,–
CCCNC(=O)CCn1nc(-c2ccccc2)c2ccccc2c1=O,2.39,–
O=C(NCCCO)c1nn(-c2ccc(Cl)cc2)nc1CO,-1.87,–
CCC(=O)N1CCc2cc(CNC(=O)Nc3ccccc3Cl)ccc21,0.103,–
COCCn1c(CCC(=O)Nc2cc(C)ccc2C)nc2cccnc21,1.81,–

SMILES,IkBa stabilization activation [%],Potency
Cc1ccc(CNC(=O)CCC(=O)N2Cc3ccccc3Oc3ncccc32)cc1,2.77,–
O=C(CCn1c(=O)c2ccccc2n(Cc2ccc(Cl)cc2)c1=O)NCc1ccc2c(c1)OCO2,-0.548,–
COc1ccccc1Cc1nc2ccccc2nc1SCC(=O)N1CCCc2ccccc21,0.565,–
O=C(NCCc1ccccc1)C(=O)NCC(c1ccco1)S(=O)(=O)c1ccccc1 (stereo not drawn),-1.39,–
O=C(Nc1cccc2cccnc12)c1cccc2c(Br)cccc12,-3.7,–
COCCCNC(=O)c1c(NC(=O)c2cc(=O)c3cc(C)c(C)cc3o2)sc2c1CCCC2,-1.3,–
Cc1ccc(NC(=O)Cn2nnc3sc4c(c3c2=O)CCC(C)C4)cc1 (stereo not drawn),-2.75,–
Cc1ccc(CNS(=O)(=O)c2ccc(-c3cc(C(F)(F)F)on3)s2)cc1,-4.13,–
CCOC(=O)c1scc(-c2ccc(C)cc2)c1S(=O)(=O)Nc1cc(C)ccc1C,0.745,–
CCCCOC(=O)CSc1ncnc2sc3c(c12)CCC(C)C3 (stereo not drawn),3.48,–
Cc1cccc(NC(=O)CSc2nc(-c3ccco3)cc(C(F)(F)F)n2)c1C,1.98,–
O=c1cc(CSc2ncn[nH]2)[nH]c2ccc(F)cc12,0.491,–
COc1ccccc1-c1noc(-c2ccc(NCc3ccccc3)c([N+](=O)[O-])c2)n1,-0.999,–
Cc1ccc(Cl)cc1NC(=O)C(C)n1nnc2sc(-c3ccccc3)cc2c1=O (stereo not drawn),-1.77,–
CSc1ccc(C2c3c(oc4ccccc4c3=O)C(=O)N2CCCN2CCOCC2)cc1 (stereo not drawn),-1.64,–
CCCN(CCC)C(=O)C(Cc1ccccc1)NS(=O)(=O)c1ccc2c(c1)c(=O)n(C)c(=O)n2C (stereo not drawn),0.449,–
COC(=O)c1cc2occc2n1Cc1nc(-c2ccccc2C)oc1C,-1.31,–
Cc1cccc(NC(=O)CSc2nc3c(oc4ccccc43)c(=O)n2-c2ccc(F)cc2)c1,-0.455,–
O=C(c1ccc2c(c1)N(Cc1ccccc1F)C(=O)c1ccccc1S2(=O)=O)N1CCOCC1,-0.457,–
O=C(NCCCO)C(=O)Nc1c2c(nn1-c1ccccc1)CSC2,-1.36,–
Cc1ccc(CNC(=O)CSC2=Nc3ccccc3C3=NC(C)C(=O)N23)cc1 (stereo not drawn),0.839,–
CCn1c2c(c(=O)n3ncc(C(=O)N4CCN(c5ccccc5)CC4)c13)CN(Cc1ccc(OC)cc1)CC2,1.86,–
CCOC(=O)C1CCN(S(=O)(=O)c2ccc3c(c2)N(C)C(=O)CC(=O)N3C)CC1,0.0845,–
Cc1cc(C)cc(NC(=O)c2cnc3sc(N4CCCC4)nn3c2=O)c1,-3.48,–
CC(C)(C)OC(=O)N1CCC(c2c(C(=O)N3CCc4ccccc4C3)cnn2-c2ccc(F)cc2)CC1,0.532,–
COc1ccc(C)cc1NC(=O)C(=O)NCCc1sc(-c2cccc(C)c2)nc1C,-0.998,–
